# Assay results published in PubChem BioAssay (Tox21).
# Results filed as inconclusive are left out. Entries that show only a call come without a potency. Calls of active or inactive are those of the source. Unless noted, calls come from the whole dose curve; as a rule, active = well fitted curve in the direction sought with a large enough effect in the repeat runs; inconclusive = weak or mixed curves; inactive = no such curve, though single readings can be large; an effect the other way counts as inactive or inconclusive.
# Experiments:
# [1] = qHTS assay to identify small molecule antagonists of the thyroid receptor (TR) signaling pathway - cell viability counter screen (AID 743064); note: nearly all actives have a fitted effect of over 50% in size
# Outline: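 Fluorescence from CellTiter-Fluor, added after 23.5 h exposure at 37 °C, reported viability of GH3.TRE-Luc cells co-treated with compound and 1 nM T3. Measured in the same wells as the luciferase TR readout.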
# [2] = qHTS assay to identify small molecule antagonists of the thyroid receptor (TR) signaling pathway (AID 743065); note: series mostly up to about 70 µM; nearly all actives have a fitted effect of over 55% in size
# Outline: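 GH3.TRE-Luc rat pituitary cells carrying two TR response elements driving luciferase were plated for 4 h, given compound plus 1 nM T3 (final), and incubated 23.5 h at 37 C. ONE-Glo luminescence measured reporter inhibition; CellTiter-Fluor fluorescence tracked cytotoxicity.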
# [3] = test system: thyroid hormone receptor (rat, GH3 cells); experiment: qHTS assay to identify small molecule agonists of the thyroid receptor (TR) signaling pathway (AID 743066; calls by dose curve; note: potency is the fitted concentration of half-maximal effect)
# [4] = molecular target: Estrogen receptor (Homo sapiens) (UniProt P03372); experiment: qHTS assay to identify small molecule antagonists of the estrogen receptor alpha (ER-alpha) signaling pathway (AID 743069; active = well fitted curve in the direction sought with a large enough effect in the signal ratio in the repeat runs, not every such curve was filed as active; the % refers to the signal ratio)
# Outline: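 Screening used a UAS-driven beta-lactamase reporter integrated into HEK293 cells expressing ER-alpha, stimulated with 17beta-estradiol alongside test compounds over 18 hr at 37C; signal came from LiveBLAzer B/G FRET fluorescence.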
# [5] = qHTS assay to identify small molecule antagonists of the estrogen receptor alpha (ER-alpha) signaling pathway - cell viability counter screen (AID 743074; calls by dose curve; note: nearly all actives have a fitted effect of over 45% in size)
# [6] = molecular target: Estrogen receptor (Homo sapiens) (UniProt P03372); experiment: qHTS assay to identify small molecule agonists of the estrogen receptor alpha (ER-alpha) signaling pathway (AID 743075; calls by dose curve)
# [7] = molecular target: Estrogen receptor (Homo sapiens) (UniProt P03372); experiment: qHTS assay to identify small molecule agonists of the estrogen receptor alpha (ER-alpha) signaling pathway using the BG1 cell line (AID 743079); note: nearly all actives have a fitted effect of over 20% in size; note: potency is the fitted concentration of half-maximal effect
# [8] = qHTS assay to identify small molecule antagonists of the estrogen receptor alpha (ER-alpha) signaling pathway using the BG1 cell line (AID 743080; calls by dose curve;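 note: BG1 cells stimulated with 17beta-estradiol alongside compound; series mostly up to about 70 µM; nearly all actives have a fitted effect of over 25% in size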)
# Outline: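 Luciferase inhibition measured with ONE-Glo after 30 min at RT in BG1Luc4E2 cells given test compounds and 17beta-estradiol for 21.5 h at 37 C; CellTiter-Fluor viability read in the same wells beforehand.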
# [9] = qHTS assay to identify small molecule antagonists of the estrogen receptor alpha (ER-alpha) signaling pathway using the BG1 cell line - cell viability counter screen (AID 743081);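 note: compound given together with 17beta-estradiol as the ER stimulus; series mostly up to about 70 µM; nearly all actives have a fitted effect of over 45% in size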
# Aromatase (Homo sapiens) = Aromatase (Homo sapiens) (UniProt P11511); experiment: qHTS assay to identify aromatase inhibitors (AID 743083); note: series mostly up to about 70 µM; nearly all actives have a fitted effect of over 55% in size
# [10] = qHTS assay to identify aromatase inhibitors - cell viability counter screen (AID 743084);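 note: cells stimulated with testosterone during compound exposure; nearly all actives have a fitted effect of over 55% in size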
# [11] = qHTS assay to identify small molecule that activate the aryl hydrocarbon receptor (AhR) signaling pathway - cell viability counter screen (AID 743086);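 note: HepG2 liver cells carrying the AhR DRE luciferase reporter; series mostly up to about 70 µM; nearly all actives have a fitted effect of over 45% in size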
# Outline: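 HepG2-AhR-luc (HG2L7.5c1) cells, 4000/well, were preincubated 5 h at 37C, exposed to compound in qHTS format for 24 hr at 37C, then given CellTiter-Fluor for 30 min; viability was read as fluorescence in the reporter wells.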
# [12] = molecular target: Peroxisome proliferator-activated receptor gamma (Homo sapiens) (UniProt P37231); experiment: qHTS assay to identify small molecule agonists of the peroxisome proliferator-activated receptor gamma (PPARg) signaling pathway (AID 743094; active = well fitted activation curve with a large enough effect in the signal ratio in the repeat runs, not every such curve was filed as active; the % refers to the signal ratio)
# Outline: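 Agonist activity was taken from a beta-lactamase reporter (FRET substrate, 1 h at room temperature) in HEK293H cells carrying a PPARg UAS-bla construct. Compounds in DMSO were incubated 17 h at 37C after a 5 h cell pre-incubation.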
# [13] = molecular target: Peroxisome proliferator-activated receptor gamma (Homo sapiens) (UniProt P37231); experiment: qHTS assay to identify small molecule antagonists of the peroxisome proliferator-activated receptor gamma (PPARg) signaling pathway (AID 743191; calls by dose curve; note: series mostly up to about 63 µM; nearly all actives have a fitted effect of over 30% in size)
# Outline: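 GeneBLAzer PPARg UAS-bla HEK293H cells carrying a UAS-driven beta-lactamase reporter were plated at 3000 cells/well, preincubated 5 h at 37C, then given compound for 17 h at 37C; LiveBLAzer B/G FRET substrate was read after 1 h at room temperature.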
# [14] = qHTS assay to identify small molecule antagonists of the peroxisome proliferator-activated receptor gamma (PPARg) signaling pathway - cell viability counter screen (AID 743194); note: nearly all actives have a fitted effect of over 55% in size
# Outline: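 PPARg-UAS-bla HEK293H cells were plated, rested 5 h at 37 C, then treated with compounds plus rosiglitazone (50 nM final) for 17 h at 37 C; viability was then read by CellTiter-Glo luminescence after 30 min at room temperature.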
# [15] = qHTS assay for small molecule agonists of the antioxidant response element (ARE) signaling pathway - cell viability counter screen (AID 743203; calls by dose curve; note: nearly all actives have a fitted effect of over 55% in size)
# Outline: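 Viability counter screen: CellTiter-Glo luminescence, read after 30 min at room temperature, in ARE-bla HepG2 wells. Compound exposure lasted 16 h at 37C/5% CO2, following a 5 h pre-incubation of the cells after plating.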
# [16] = qHTS assay for small molecule activators of the heat shock response signaling pathway - cell viability counter screen (AID 743209); note: nearly all actives have a fitted effect of over 50% in size
# Outline: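 Cytotoxicity counter screen run in the same wells as the heat-shock bla reporter assay: HeLa HSE-bla cells, 5 h compound exposure at 37 C, viability read by CellTiter-Glo luminescence.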
# [17] = qHTS assay for small molecule activators of the heat shock response signaling pathway (AID 743210; active = well fitted activation curve with a large enough effect in the signal ratio in the repeat runs, with a control signal flat, not every such curve was filed as active; the % refers to the signal ratio;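 note: HeLa cells with beta-lactamase reporter driven by heat shock elements; series mostly up to about 63 µM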)
# Outline: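 Activation of heat shock element-controlled beta-lactamase expression is measured in HeLa cells by LiveBLAzer FRET fluorescence, with compound exposure lasting 5 h at 37 C and substrate loading 2.5 h at room temperature.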
# [18] = qHTS assay for small molecule agonists of the antioxidant response element (ARE) signaling pathway (AID 743202; active = well fitted activation curve with a large enough effect in the signal ratio in the repeat runs, not every such curve was filed as active; the % refers to the signal ratio)
# Outline: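 Steps: seed ARE-bla HepG2 cells (2,000/well); incubate 5 h at 37 C; add compounds by pin tool; incubate 16 h at 37 C; add FRET substrate; read fluorescence after 2 h at RT.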
# [19] = molecular target: Aryl hydrocarbon receptor (Homo sapiens) (UniProt P35869); experiment: qHTS assay to identify small molecule that activate the aryl hydrocarbon receptor (AhR) signaling pathway (AID 743085);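 note: HG2L7.5c1 human HepG2 liver cells with stably integrated DRE-driven firefly reporter; series mostly up to about 70 µM; nearly all actives have a fitted effect of over 15% in size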
# Outline: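 Cell line HG2L7.5c1 (human hepatoma, 20× DRE-luc). Plated, 5 h 37C, compound/DMSO added, 24 h 37C. CellTiter-Fluor 30 min 37C → fluorescence; then ONE-Glo 30 min RT → luminescence.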
# Sequence of Estrogen receptor (Homo sapiens) (P03372 whole entry, looked up): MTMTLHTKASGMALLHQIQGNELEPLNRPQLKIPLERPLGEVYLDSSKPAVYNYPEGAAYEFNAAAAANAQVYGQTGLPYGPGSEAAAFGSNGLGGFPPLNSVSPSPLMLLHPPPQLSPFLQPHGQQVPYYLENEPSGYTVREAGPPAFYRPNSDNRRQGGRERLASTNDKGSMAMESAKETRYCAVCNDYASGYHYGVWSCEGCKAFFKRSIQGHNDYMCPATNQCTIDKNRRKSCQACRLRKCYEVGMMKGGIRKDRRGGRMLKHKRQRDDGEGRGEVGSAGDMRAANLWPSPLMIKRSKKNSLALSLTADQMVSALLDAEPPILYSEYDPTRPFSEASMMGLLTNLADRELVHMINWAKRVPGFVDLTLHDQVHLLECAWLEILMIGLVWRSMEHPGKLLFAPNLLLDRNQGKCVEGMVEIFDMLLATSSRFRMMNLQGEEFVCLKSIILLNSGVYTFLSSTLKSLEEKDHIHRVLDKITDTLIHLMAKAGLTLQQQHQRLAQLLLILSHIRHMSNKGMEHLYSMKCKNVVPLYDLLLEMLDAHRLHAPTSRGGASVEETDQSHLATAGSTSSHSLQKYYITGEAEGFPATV
# Sequence of Aromatase (Homo sapiens) (P11511 whole entry, looked up): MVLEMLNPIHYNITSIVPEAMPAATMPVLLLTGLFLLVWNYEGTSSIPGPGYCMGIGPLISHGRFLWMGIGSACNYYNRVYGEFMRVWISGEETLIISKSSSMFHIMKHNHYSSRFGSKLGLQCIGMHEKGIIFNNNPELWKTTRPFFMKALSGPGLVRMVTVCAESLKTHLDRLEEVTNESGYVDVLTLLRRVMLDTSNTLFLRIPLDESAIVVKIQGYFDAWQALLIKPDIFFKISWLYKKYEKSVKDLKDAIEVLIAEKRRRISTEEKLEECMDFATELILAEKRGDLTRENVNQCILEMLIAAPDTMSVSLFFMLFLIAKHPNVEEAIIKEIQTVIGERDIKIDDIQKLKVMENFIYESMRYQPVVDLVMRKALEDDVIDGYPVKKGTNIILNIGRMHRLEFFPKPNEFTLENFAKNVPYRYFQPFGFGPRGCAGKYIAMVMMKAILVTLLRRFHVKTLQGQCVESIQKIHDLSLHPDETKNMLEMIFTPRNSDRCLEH
# Sequence of Peroxisome proliferator-activated receptor gamma (Homo sapiens) (P37231 whole entry, looked up): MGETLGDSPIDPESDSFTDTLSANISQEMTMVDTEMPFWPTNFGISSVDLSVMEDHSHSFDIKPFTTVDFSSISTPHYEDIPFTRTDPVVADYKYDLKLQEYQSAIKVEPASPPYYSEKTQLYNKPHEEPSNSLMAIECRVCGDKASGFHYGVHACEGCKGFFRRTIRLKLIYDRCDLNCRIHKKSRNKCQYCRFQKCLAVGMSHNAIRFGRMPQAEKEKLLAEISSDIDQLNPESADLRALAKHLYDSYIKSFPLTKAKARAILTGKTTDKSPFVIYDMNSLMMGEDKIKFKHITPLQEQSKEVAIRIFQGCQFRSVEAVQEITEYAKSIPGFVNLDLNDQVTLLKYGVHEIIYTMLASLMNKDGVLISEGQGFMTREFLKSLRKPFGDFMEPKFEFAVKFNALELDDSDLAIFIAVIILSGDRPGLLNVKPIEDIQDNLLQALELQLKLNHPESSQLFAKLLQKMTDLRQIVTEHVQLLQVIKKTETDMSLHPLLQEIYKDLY
# Sequence of Aryl hydrocarbon receptor (Homo sapiens) (P35869 whole entry, looked up): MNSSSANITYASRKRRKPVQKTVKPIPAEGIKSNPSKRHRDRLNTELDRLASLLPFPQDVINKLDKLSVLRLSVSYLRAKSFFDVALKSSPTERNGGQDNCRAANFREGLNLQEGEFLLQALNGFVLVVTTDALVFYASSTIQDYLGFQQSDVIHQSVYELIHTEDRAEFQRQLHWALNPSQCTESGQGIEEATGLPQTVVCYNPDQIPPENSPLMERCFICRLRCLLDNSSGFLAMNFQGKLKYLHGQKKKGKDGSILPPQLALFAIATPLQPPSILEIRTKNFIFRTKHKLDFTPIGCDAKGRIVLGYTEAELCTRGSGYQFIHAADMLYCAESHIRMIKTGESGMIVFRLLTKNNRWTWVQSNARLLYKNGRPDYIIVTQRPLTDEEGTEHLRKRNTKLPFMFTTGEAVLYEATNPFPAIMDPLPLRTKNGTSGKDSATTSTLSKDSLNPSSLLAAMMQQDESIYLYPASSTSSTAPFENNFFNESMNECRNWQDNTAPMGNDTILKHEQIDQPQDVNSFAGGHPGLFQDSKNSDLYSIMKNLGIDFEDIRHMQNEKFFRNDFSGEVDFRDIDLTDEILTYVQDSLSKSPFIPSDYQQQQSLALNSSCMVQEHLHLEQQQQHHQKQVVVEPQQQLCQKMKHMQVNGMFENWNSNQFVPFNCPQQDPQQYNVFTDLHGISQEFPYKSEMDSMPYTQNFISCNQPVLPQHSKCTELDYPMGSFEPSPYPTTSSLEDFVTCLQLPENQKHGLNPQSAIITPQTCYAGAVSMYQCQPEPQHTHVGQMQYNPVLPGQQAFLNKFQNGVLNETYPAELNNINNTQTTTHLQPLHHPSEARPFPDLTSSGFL
SMILES,Potency [1],Potency [2],Potency [3],Potency [4],Potency [5],Potency [6],Potency [7],outcome [8],outcome [9],outcome (Aromatase (Homo sapiens)),Potency [10],Potency [11],outcome [12],Potency [13],outcome [14],outcome [15],outcome [16],outcome [17],Potency [18],Potency [19]
COC(OC)C(C)c1ccccc1 (centres undefined),inactive,inactive,inactive,inactive,inactive,inactive,inactive,inactive,inactive,inactive,inactive,inactive,inactive,inactive,inactive,inactive,inactive,inactive,–,–
C=CCOc1c(Br)cc(Br)cc1Br,inactive,inactive,inactive,inactive,–,inactive,inactive,inactive,inactive,inactive,inactive,–,inactive,inactive,–,inactive,inactive,inactive,inactive,–
CCCOC(=O)CCCCC(=O)OCCC,inactive,inactive,inactive,inactive,inactive,inactive,inactive,inactive,–,inactive,inactive,inactive,inactive,–,inactive,inactive,inactive,inactive,inactive,inactive
C=CCOC(=O)c1ccc(C(=O)OCC=C)c(C(=O)OCC=C)c1,inactive,inactive,inactive,inactive,–,inactive,inactive,inactive,inactive,inactive,inactive,inactive,inactive,inactive,inactive,inactive,inactive,inactive,inactive,inactive
CC(C)CCCCCCOC(=O)C1CCCCC1C(=O)OCCCCCCC(C)C (centres undefined),inactive,inactive,inactive,–,inactive,inactive,inactive,inactive,inactive,inactive,inactive,inactive,inactive,–,inactive,inactive,inactive,–,inactive,inactive
O=S(=O)(O)CCO,inactive,inactive,inactive,inactive,inactive,inactive,inactive,inactive,inactive,inactive,inactive,inactive,inactive,–,inactive,inactive,inactive,inactive,inactive,–
CCNC(=O)NCCCOc1cccc(CN2CCCCC2)c1,inactive,inactive,inactive,inactive,–,inactive,inactive,inactive,inactive,inactive,inactive,inactive,inactive,–,–,–,inactive,inactive,inactive,inactive
CC(=O)OCC(=O)[C@@]1(O)[C@H](OC(C)=O)C[C@H]2[C@@H]3CCC4=CC(=O)C=C[C@]4(C)[C@@]3(F)[C@@H](O)C[C@@]21C,inactive,inactive,inactive,–,inactive,inactive,–,–,inactive,inactive,inactive,inactive,inactive,inactive,inactive,–,inactive,inactive,inactive,inactive
CCC(O)C(C)(C)C (centres undefined),inactive,inactive,inactive,inactive,inactive,inactive,–,inactive,inactive,inactive,inactive,–,inactive,inactive,inactive,–,inactive,–,inactive,inactive
CCOC(=O)CC#N,inactive,inactive,inactive,inactive,inactive,inactive,inactive,inactive,inactive,inactive,–,inactive,inactive,inactive,inactive,inactive,inactive,inactive,inactive,inactive
CCCCOC(=O)[C@@H](C)Oc1ccc(Oc2ccc(C(F)(F)F)cn2)cc1,inactive,inactive,inactive,–,inactive,inactive,61.5 µM (active),inactive,inactive,–,inactive,inactive,inactive,–,inactive,inactive,inactive,inactive,–,inactive
CC(CC(=O)O)CC(C)(C)C (centres undefined),inactive,inactive,inactive,inactive,inactive,inactive,inactive,inactive,inactive,inactive,–,inactive,inactive,–,inactive,inactive,inactive,–,inactive,inactive
CC(=O)Nc1ccc(C)cc1,inactive,inactive,inactive,inactive,inactive,inactive,–,inactive,inactive,inactive,inactive,–,inactive,inactive,inactive,inactive,inactive,inactive,inactive,inactive
N#CCCOCCOCCC#N,inactive,inactive,inactive,inactive,inactive,inactive,inactive,inactive,inactive,inactive,inactive,–,inactive,–,inactive,inactive,inactive,–,inactive,–
CCC(C)(C)C1CCC(=O)CC1,inactive,inactive,inactive,inactive,inactive,inactive,–,inactive,inactive,inactive,inactive,inactive,inactive,–,inactive,inactive,inactive,inactive,inactive,inactive
O=C(O)CCNC(=O)c1ccccc1,inactive,inactive,11.9 µM (active),inactive,inactive,inactive,–,inactive,inactive,inactive,inactive,inactive,inactive,inactive,inactive,inactive,inactive,inactive,inactive,inactive
O=C1OC(=O)c2ccccc21,inactive,inactive,inactive,inactive,inactive,inactive,inactive,inactive,inactive,inactive,inactive,inactive,inactive,–,inactive,inactive,inactive,–,inactive,–
O=C(/C=C/c1ccccc1)NCCO,inactive,inactive,inactive,inactive,inactive,inactive,inactive,inactive,inactive,inactive,inactive,inactive,inactive,–,inactive,–,inactive,inactive,inactive,–
CC(C)COC(=O)/C=C/c1ccccc1,inactive,inactive,inactive,inactive,inactive,inactive,inactive,inactive,inactive,–,–,inactive,–,–,inactive,inactive,inactive,inactive,inactive,inactive
O=P(O)(O)OCC(O)CO (centres undefined),inactive,inactive,inactive,inactive,–,inactive,inactive,inactive,inactive,inactive,inactive,inactive,inactive,inactive,inactive,inactive,inactive,–,inactive,inactive
CN[C@@H]1[C@H](O)[C@H](NC)[C@H]2O[C@@]3(O)C(=O)C[C@@H](C)O[C@H]3O[C@@H]2[C@H]1O,inactive,inactive,inactive,inactive,inactive,inactive,inactive,inactive,–,inactive,inactive,inactive,inactive,inactive,inactive,inactive,inactive,inactive,inactive,–
CCCCCCCC/C=C\CCCCCCCC(=O)OC[C@@H](O)[C@H]1OC[C@H](O)[C@H]1O,inactive,inactive,inactive,inactive,inactive,inactive,inactive,inactive,inactive,inactive,inactive,inactive,inactive,–,–,inactive,inactive,inactive,–,–
CC(=O)c1ccc2c(c1)CCCC2,inactive,inactive,inactive,inactive,inactive,–,–,inactive,inactive,inactive,inactive,inactive,inactive,–,inactive,inactive,inactive,inactive,inactive,inactive
COc1cc2c3cc1Oc1cc(ccc1O)C[C@@H]1c4c(cc(OC)c(O)c4Oc4ccc(cc4)C[C@@H]3N(C)CC2)CC[N+]1(C)C,inactive,inactive,inactive,–,inactive,–,–,–,inactive,inactive,inactive,inactive,inactive,–,inactive,–,inactive,inactive,inactive,inactive
CC(=O)OCCCc1ccccc1,inactive,inactive,inactive,–,inactive,–,–,–,inactive,inactive,inactive,inactive,–,–,inactive,inactive,inactive,inactive,–,inactive
O=C(c1ccc2c(c1)C(=O)OC2=O)c1ccc2c(c1)C(=O)OC2=O,inactive,inactive,inactive,–,inactive,–,–,–,inactive,inactive,inactive,inactive,inactive,–,–,–,inactive,–,inactive,inactive
CCOC(=O)CCc1ccccc1,inactive,inactive,inactive,–,inactive,–,–,–,inactive,inactive,inactive,inactive,inactive,inactive,inactive,inactive,inactive,inactive,inactive,inactive
Cc1ncc([N+](=O)[O-])n1CC(O)CCl (centres undefined),inactive,inactive,inactive,–,inactive,–,–,–,inactive,inactive,inactive,inactive,inactive,–,inactive,inactive,–,–,inactive,inactive
O=c1[nH]c(=O)c2ccccc2o1,inactive,inactive,inactive,–,inactive,–,–,–,inactive,inactive,inactive,inactive,inactive,inactive,inactive,inactive,inactive,inactive,inactive,inactive
SCCSCCS,inactive,inactive,inactive,–,inactive,–,–,–,inactive,inactive,inactive,inactive,inactive,–,inactive,–,inactive,inactive,inactive,inactive
